# Data as given in PubChem BioAssay (EPA / NIEHS).
# Results filed as inconclusive are left out. Active and inactive are the calls of the source. How the source made its calls, unless noted: active means hit-call score of the fitted dose curve at least 0.9, where 1 is the maximum; inconclusive means response in the unintended direction; inactive means score below 0.9.
# Tests used:
# [1] = ATG_M_61_XSP2: Attagene TRANS-FACTORIAL Multi-Species (XSP2) HepG2 Assay for M61 Transcription Factor (Internal Marker) (AID 2283835; active means hit-call score of the fitted dose curve at least 0.9, where 1 is the maximum; inactive means score below 0.9;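 further: reporter mRNA of an internal background marker read by RT-PCR and capillary electrophoresis; active means a rise in signal above the DMSO baseline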)
# In short: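 First, HepG2 cells are transfected with reporter units under GAL4-UAS control. Next, chemicals are applied for 24 h. Then total RNA is reverse-transcribed, amplified, fluorescently labelled and sized by capillary electrophoresis, with gain of signal scored against DMSO.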
# [2] = ATG_XTT_Cytotoxicity_XSP2: Cytotoxicity Assessment in the Attagene TRANS-FACTORIAL Multi-Species (XSP2) HepG2 Assay (AID 2283837)
# In short: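 HepG2 cells, transiently transfected with multiple reporter constructs, exposed to chemical for 24 h. Cell number assessed with XTT fluorescence read-out; loss of signal fitted relative to DMSO.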
# [3] = target: human Thyroid hormone Receptor alpha (TRa), THRA (gene 7067) (UniProt P10827); test: ATG_hTRa_XSP2: Attagene TRANS-FACTORIAL Multi-Species (XSP2) HepG2 Assay for human Thyroid hormone Receptor alpha (TRa) (AID 2283838)
# In short: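 HepG2 cells transiently transfected with multiplexed GAL4-UAS reporter units and exogenous NR-GAL4 chimeras; 24 h chemical exposure with 3 nM 6-alpha-fluorotestosterone and 1.5 nM norgestrel present. Reporter mRNA measured by RT-PCR, FAM labelling, HpaI digestion, capillary electrophoresis; gain-of-signal versus DMSO.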
# [4] = CEETOX_H295R_11DCORT_noMTC: CeeTox H295R High-throughput Steroidogenesis Assay for 11-Deoxycortisol (11DCORT), maximum tolerated concentration (MTC) filtered results only (AID 2283911; active means hit-call score of the fitted dose curve at least 0.9, where 1 is the maximum; inactive means score below 0.9); settings: actives raise or lower the signal
# In short: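 HPLC-MS/MS read-out of 11-deoxycortisol after MTBE extraction of H295R medium. Cells: forskolin 10 uM pre-stimulation 48 h, chemical 48 h, 0.1% DMSO final. Bidirectional fit vs DMSO baseline; no MTC filtering.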
# Chain of human Thyroid hormone Receptor alpha (TRa), THRA (gene 7067) (P10827 whole entry, looked up, the tested form may be a part): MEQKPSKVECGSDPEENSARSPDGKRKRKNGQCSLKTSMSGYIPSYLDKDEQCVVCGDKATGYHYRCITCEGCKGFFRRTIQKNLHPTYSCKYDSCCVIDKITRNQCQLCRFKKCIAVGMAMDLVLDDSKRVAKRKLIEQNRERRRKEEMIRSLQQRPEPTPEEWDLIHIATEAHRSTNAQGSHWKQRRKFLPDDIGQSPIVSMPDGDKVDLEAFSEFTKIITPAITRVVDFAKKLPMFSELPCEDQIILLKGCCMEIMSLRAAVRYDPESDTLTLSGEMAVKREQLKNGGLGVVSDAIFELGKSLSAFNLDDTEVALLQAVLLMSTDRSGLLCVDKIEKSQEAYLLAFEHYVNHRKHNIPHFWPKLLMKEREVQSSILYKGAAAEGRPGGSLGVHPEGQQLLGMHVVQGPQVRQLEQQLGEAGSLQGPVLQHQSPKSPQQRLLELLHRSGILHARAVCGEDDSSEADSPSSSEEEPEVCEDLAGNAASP
structure (smiles),measurement,setting,value
O=P(OC(CCl)CCl)(OC(CCl)CCl)OC(CCl)CCl,outcome,[1],inactive
Oc1ccc2c(c1)-c1ccccc1C2,outcome,[1],inactive
same,outcome,[2],inactive
same,outcome,[3],inactive
Clc1nc(Cl)c(Cl)c(Cl)c1Cl,outcome,[2],inactive
CC(C)=CCC/C(C)=C\CO,outcome,[4],inactive
